Screening results (PubChem BioAssay)
CRFBP-R2 block = antagonists of CRF-BP/CRF-R2 complex, primary screen, cell-based, HEK293, calcium dye fluorescence, uHTS; CRF-induced calcium fluorescence; inhibition, % at 11.8 µM; 350,000 tested, 0.59% active; AID 588475, 2011;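 active = inhibition of the ligand-induced calcium signal above about 50% at the single tested concentration, limit read from the data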
NR3A LBD binder = binders of NR3A ligand-binding domain, primary screen, biophysical, differential scanning fluorimetry, uHTS; AID 1259313, 2017; 340,000 tested, 2.5% active; Tm shift relative to glycine control, % at 25 µM; NR3A LBD differential scanning fluorimetry, Tm shift; 0% = protein alone, 100% = glycine-bound protein;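 active = melting temperature shift of at least 10% of the positive control shift, at one fixed dose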
ANO1 block = TMEM16A chloride channel inhibitors, primary screen, cell-based, HTS | AID 588511, 2011 | normalized B-score (activity score, 25-100; higher = stronger inhibition) at 10 µM | HEK293 TMEM16A/YFP iodide influx fluorescence, ionomycin | 310,000 tested, 1.2% active | Anoctamin-1 (Mus musculus), Q8BHY3;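 active = ratio plate-corrected score three or more library SD toward inhibition, starting fluorescence score within five deviations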;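 also: score derived from kinetic fluorescence span divided by baseline fluorescence per well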
Target sequence (Q8BHY3 whole entry, looked up): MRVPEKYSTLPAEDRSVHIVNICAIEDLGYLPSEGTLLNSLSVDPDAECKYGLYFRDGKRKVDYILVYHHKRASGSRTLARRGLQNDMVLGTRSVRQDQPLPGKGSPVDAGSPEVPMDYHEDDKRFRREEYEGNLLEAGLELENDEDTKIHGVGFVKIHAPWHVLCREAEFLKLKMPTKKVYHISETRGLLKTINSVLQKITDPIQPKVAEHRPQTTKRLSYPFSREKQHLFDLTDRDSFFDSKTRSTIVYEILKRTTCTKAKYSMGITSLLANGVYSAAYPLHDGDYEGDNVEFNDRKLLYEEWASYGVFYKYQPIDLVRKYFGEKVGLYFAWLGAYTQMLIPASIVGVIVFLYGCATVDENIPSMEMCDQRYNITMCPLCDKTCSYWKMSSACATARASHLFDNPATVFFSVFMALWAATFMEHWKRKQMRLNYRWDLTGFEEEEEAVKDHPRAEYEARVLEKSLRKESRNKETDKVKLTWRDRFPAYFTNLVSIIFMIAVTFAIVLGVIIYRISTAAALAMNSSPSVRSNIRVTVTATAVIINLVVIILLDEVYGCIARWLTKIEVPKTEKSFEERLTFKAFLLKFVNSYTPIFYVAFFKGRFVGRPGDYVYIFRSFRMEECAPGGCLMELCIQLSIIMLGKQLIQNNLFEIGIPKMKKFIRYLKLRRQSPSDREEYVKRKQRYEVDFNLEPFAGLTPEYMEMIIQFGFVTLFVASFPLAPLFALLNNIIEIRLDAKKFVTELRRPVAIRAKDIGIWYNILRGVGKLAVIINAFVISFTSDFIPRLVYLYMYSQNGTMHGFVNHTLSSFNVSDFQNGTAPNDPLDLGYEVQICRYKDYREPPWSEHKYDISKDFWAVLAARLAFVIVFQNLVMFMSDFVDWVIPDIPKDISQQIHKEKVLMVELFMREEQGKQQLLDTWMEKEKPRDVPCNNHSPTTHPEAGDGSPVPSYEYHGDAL
CRFR2-BP ag = agonists of CRF-BP/CRF-R2 complex, primary screen, cell-based, HEK293, calcium dye fluorescence, uHTS; CRF-binding protein / CRF receptor 2 complex (human); calcium dye fluorescence (FLIPR); percent of saturating CRF peptide response; activation, % at 13.2 µM; 350,000 tested, 0.46% active; AID 588473, 2011;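 active = activation of at least 50%, plus an integration ratio under a set limit after plate pattern correction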
MPTP block = mitochondrial permeability transition pore inhibitors, primary screen, biochemical, isolated mouse mitochondria, absorbance; Ca2+ swelling absorbance, 30 min; 360,000 tested, 1.4% active; inhibition, % at 10 µM;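 active = inhibition of 50% or more, scaled per plate between neutral and stimulator controls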
TMEM16A act = TMEM16A chloride channel activators or potentiators, primary screen, cell-based, HTS | AID 623877, 2012 | B-score at 10 µM | 340,000 tested, 0.3% active | HEK293 TMEM16A/YFP-H148Q/I152L, iodide quench fluorescence; active compounds read low | Anoctamin-1 (Mus musculus), Q8BHY3;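 active = fluorescence-ratio B-score plate-corrected deviation score at least 3 library SD below zero, with starting fluorescence score within 5 deviations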;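 also: channel opened by trigger with iodide after compound preincubation; score built on the fluorescence ratio of max minus min over baseline; more negative score means more quench and so TMEM16A activation or potentiation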
Rh123 counter = fluorescence retest of MPTP screen hits in isolated mitochondria, single concentration. inhibition, % at 10 µM. membrane potential, Rhodamine 123 fluorescence. AID 624504, 2012. 5,000 tested, 78% active. shares compounds with MPTP block; in the data active = inhibition above about 22%
MPTP swell DR = mitochondrial permeability transition pore inhibitors, dose response, biochemical, absorbance, uHTS hits; shares compounds with MPTP block; isolated mitochondria swelling; IC50, µM; 780 tested, 58% active; in the data active = IC50 below about 20 µM
MPTP counter DR = fluorescent counter-screen in isolated mitochondria, dose response, counter-screen for MPTP inhibitor project, biochemical, fluorescence, uHTS hits; shares compounds with MPTP block; isolated mitochondria counterscreen, fluorescence read-out; IC50, µM; 780 tested, 49% active; AID 651564, 2012; in the data active = IC50 below about 80 µM
Large screens that a line does not name were inactive (follow-up assays come after a bar, where shown). Sampled rows, rich in hits. Any-hit rate of the full collection: about 5.1%.

Cc1ccc(NC(=S)NCCSc2ccc(Cl)cc2)cc1	NR3A LBD binder 18.3, MPTP block 99.8 | Rh123 counter 99.4
O=C(O)/C(=C/c1ccc(Cl)c([N+](=O)[O-])c1)c1ccc(S(=O)(=O)N2CCCCC2)s1	none (no result: ANO1 block)
O=[N+]([O-])c1ccc(N=Nc2ccc(O)c3ccccc23)cc1	NR3A LBD binder 20, MPTP block 98 (no result: ANO1 block) | Rh123 counter 79
Cc1ccc(C23CC4CC(CC(NC(=O)N5CCN(C)CC5)(C4)C2)C3)cc1	MPTP block 71 | Rh123 counter inactive | MPTP swell DR 16 | MPTP counter DR inactive
CCOC(=O)N1CCN(c2ncnc3c2[nH]c2ccc(F)cc23)CC1	MPTP block 98.4 | Rh123 counter 84.3
O=C(NCCc1ccccc1)Nc1ccc(Cl)cc1	NR3A LBD binder 16, MPTP block 76 | Rh123 counter 72
O=C1/C(=C/c2ccc(O)c([N+](=O)[O-])c2)SC(=S)N1Cc1ccccc1	CRFBP-R2 block 108, NR3A LBD binder 498, MPTP block 73 | Rh123 counter 55
CCN(c1ccccc1)S(=O)(=O)c1ccc(C(=O)NC2CCN(Cc3ccccc3)CC2)cc1	MPTP block 65.7 (no result: ANO1 block) | Rh123 counter 63.8
O=C(Nc1ccc(F)cc1F)Nc1csc2ccccc12	NR3A LBD binder 14.9, MPTP block 83.2 | Rh123 counter 85.3
COc1ccccc1NS(=O)(=O)c1cccc(NC(=O)Nc2ccccc2)c1	NR3A LBD binder 22, MPTP block 82 | Rh123 counter 86
CN1CCN(NC(=O)Nc2cc(Cl)cc(Cl)c2)CC1	MPTP block 90 | Rh123 counter 91
COC(=O)c1ccc2c(c1)C(C)(C)C(/C=C/c1ccc(OC)c(OC)c1OC)=[N+]2C	none
CC(=O)Nc1ccc(S(=O)(=O)N2CCSC2c2ccco2)cc1 (stereo unspecified)	none
COC(=O)c1c(NC(=O)C2CCCCC2)sc2c1CCN(C(C)C)C2	MPTP block 55 | Rh123 counter inactive | MPTP swell DR inactive | MPTP counter DR inactive
CCNc1nc(C#N)nc2c1ncn2-c1cc(F)cc(F)c1	none (no result: ANO1 block)
CC(CCc1ccccc1)NC(=O)COC(=O)c1cc(NS(=O)(=O)c2ccc(Cl)c([N+](=O)[O-])c2)ccc1O (stereo unspecified)	NR3A LBD binder 22, ANO1 block 100, MPTP block 100 | Rh123 counter 89
Nc1n[nH]c(N)c1N=Nc1cccc(F)c1	none
O=C(CS(=O)(=O)c1ccccc1)Nc1ncc([N+](=O)[O-])s1	none
CC(C)COC(=O)N1CCCCC1c1cc(C(=O)NCc2ccccc2)no1 (stereo unspecified)	none (no result: CRFBP-R2 block, NR3A LBD binder, ANO1 block, CRFR2-BP ag, TMEM16A act)
CCc1nc2ccc(C(=O)NCCCn3ccnc3)cn2c1N(C)Cc1cccs1	none (no result: CRFBP-R2 block, NR3A LBD binder, ANO1 block, CRFR2-BP ag, TMEM16A act)
Cc1cc(Cl)c(S(=O)(=O)N2CCN(c3ccc(F)cc3)CC2)cc1OCC(=O)NC1CCCCC1	ANO1 block 25, MPTP block 80 | Rh123 counter 70
CCOc1cc(C(=O)OCC(=O)Nc2ccc(SC(F)F)cc2)cc(OCC)c1OCC	MPTP block 50.1 | Rh123 counter 61.1
CSc1nc(N)nc2c1ncn2CC(=O)NCc1ccc2[nH]ccc2c1	none (no result: ANO1 block)
CC(C)c1cccc(-c2csc(C(C)(O)c3ccncc3)n2)c1 (stereo unspecified)	MPTP block 95.1 (no result: CRFBP-R2 block, NR3A LBD binder, ANO1 block, CRFR2-BP ag, TMEM16A act) | Rh123 counter 89.2
Cc1cc(C)c2ccc(Cl)cc2n1	none
S=C(NCCc1ccccn1)Nc1cc(Cl)cc(Cl)c1	MPTP block 60 | Rh123 counter 77
O=C(/C=C/c1ccc(Cl)cc1)NC(=S)Nc1ccc(C(=O)O)cc1	none
C=CC[N+]1(CC(=O)NCc2ccc(NC(C)=O)cc2)CCOCC1	none
Cc1cc(Cl)c(S(=O)(=O)N2CCN(c3ccc(F)cc3)CC2)cc1OCC(N)=O	none
Cc1ccc(CN=Cc2[nH]c3ccc(Br)c(Cl)c3c2O)cc1	MPTP block 69 | Rh123 counter inactive
CCSc1nnc(NC(=O)c2cccc(S(=O)(=O)N(C)c3ccccc3)c2)s1	none
O=[N+]([O-])c1cc(Br)c(O)c(/C=N/Nc2nnnn2-c2cccc3ccccc23)c1	ANO1 block 100, MPTP block 56 | Rh123 counter 34
Cc1cc(C)c(S(=O)(=O)/N=C2\C=C(NS(=O)(=O)c3ccccc3)C(=O)c3ccccc32)c(C)c1	MPTP block 87 | Rh123 counter 35
COCCNC(=O)c1cc2c(c(-c3cccc(-c4cc5ccccc5o4)c3)n1)[C@H](CCO)N(S(=O)C(C)(C)C)C2 (stereo partly specified)	none (no result: CRFBP-R2 block, NR3A LBD binder, ANO1 block, CRFR2-BP ag, TMEM16A act)
CCN(C(=O)c1ccc(C(C)(C)C)cc1)c1nnc(Cn2nnc3ccccc32)s1	ANO1 block 100, MPTP block 105 | Rh123 counter 92
Cc1ccc(C2CC2C(=O)NNC(=S)Nc2ccc(Cl)cc2)cc1 (stereo unspecified)	NR3A LBD binder 12, MPTP block 53 | Rh123 counter 73
COc1ccc(COc2ccccc2C(=O)NCc2ccccc2)cc1F	MPTP block 96 | Rh123 counter 88
CN(C(=O)c1cc(-c2ccccc2)on1)C1CCCCC1	none
CN(Cc1ccccc1)CC(O)COc1ccc(CNCc2cccnc2)cc1 (stereo unspecified)	none
CCOc1cc(CNCCO)cc(Br)c1OCc1ccccc1	MPTP block 89 | Rh123 counter inactive | MPTP swell DR 5.5 | MPTP counter DR 19
COc1cccc(C=NN2CCCCCC2)c1OC	none (no result: ANO1 block)
CN(C)c1ccc(/C=C2\CCCc3c2nc2ccccc2c3C(=O)O)cc1	none
CC(=O)n1c2ccccc2c2nc(NC(C)C)sc21	none
CCCc1c(NC(=O)Nc2ccc(F)cc2)cnn1-c1ccccc1	MPTP block 52 | Rh123 counter 67
O=C(Cc1ccc([N+](=O)[O-])cc1)N/N=C/c1cccs1	none
O=C(NC(NC(=S)Nc1c(Cl)cc(Cl)cc1Cl)C(Cl)(Cl)Cl)OCc1ccccc1 (stereo unspecified)	NR3A LBD binder 20.9, MPTP block 78.1 | Rh123 counter 62.7
COC(=O)[C@@]1(C)[C@H]2C(=O)N(Cc3ccccc3)C(=O)[C@H]2[C@H]2CN=C(SCc3ccc(C)cc3)N21	none (no result: ANO1 block, TMEM16A act)
